Source: PubChem BioAssay
The list is not random: actives were taken first. Their share in the collection is about 21%.
Pf growth 48h – Primary qHTS for delayed death inhibitors of the malarial parasite plastid, 48 hour incubation; P. falciparum luciferase growth in erythrocytes, 48 h; Potency, µM (top dose mostly 28.7 µM), usual class: inhibitors; actives 5.9% (n = 310,000); AID 504832, 2011
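Parasite viability was followed by luminescence of a genomically integrated firefly luciferase. Cultures held 0.1% parasitemia at 2% hematocrit (final), incubated under 5% CO2 at 37 C.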
HCMV inh – qHTS Assay for inhibitors of the human cytomegalovirus (HCMV); HFF cells, HCMV-luciferase reporter, 72 h; stronger effect = lower value; activity change, negative = inhibition, % at 57.5 µM; actives 4.5% (n = 410,000); AID 1259415, 2018; in the data active means activity change below about -60%; inconclusive means no clear call, values can overlap the other calls; inactive means above about -39%
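Two compound doses tested in HFFs infected with HCMV-luciferase, MOI 1 PFU/cell, 72 h at 37C. Lysate luminescence read with OneGlo; data normalized against buffer-only and 10uM Salinomycin inhibitor controls.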
Pf growth 96h – Primary qHTS for delayed death inhibitors of the malarial parasite plastid, 96 hour incubation; P. falciparum luciferase reporter growth, 96 h; Potency, µM (titrated, usually from 28.7 µM), hits mostly inhibitors; actives 6.9% (n = 320,000); AID 504834, 2011
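P. falciparum expressing integrated firefly luciferase, in erythrocytes at 2% hematocrit, 0.05% parasitemia, incubated with compounds 96 h at 37 C, 5% CO2. Growth inhibition read as loss of luminescence; two-generation exposure targets delayed-death apicoplast inhibitors.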
CHX counter – Cycloheximide Counterscreen for Small Molecule Inhibitors of Shiga Toxin | cell reporter, cycloheximide protein synthesis inhibition counterscreen | max response, % | actives 12% (n = 300,000); in the data active means max response mostly above about 13%, no sharp cut-off; inactive means mostly below about 14%; further: read at 38.3 µM for the half of the compounds with a filed dose
HCV inh – qHTS Assay for Inhibitors of Hepatitis C Virus (HCV); actives 3.4% (n = 340,000); Huh7.5.1 HCVcc-Cre infection, luciferase reporter, 44 h; Potency, µM (doses to about 41.8 µM), hits mostly inhibitors
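Reporter virus HCVcc-Cre (~0.5 moi) infects cells exposed to compound; seeding density 1,000 cells/well with 4 h settling beforehand. Luminescence, 15 sec read, taken 44 h post-infection following a 15 min RT substrate incubation.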
Shiga toxin inh – A qHTS for Small Molecule Inhibitors of Shiga Toxin. Vero cells, Shiga toxin protein synthesis inhibition reporter. inhibition, % at 38.7 µM. actives 9.2% (n = 290,000). AID 2315, 2010; in the data active means inhibition mostly above about 28%, no sharp cut-off; inactive means mostly below about 43%
Each line names hits and unclear results; the compound was inactive in the other large screens. Unless noted, the call rests on the fitted dose curve; in most records, active means well fitted inhibition curve with a large enough effect; inconclusive means small, poorly fitted or top-dose-only effect, or another doubt; inactive means no such curve, though single readings can be large or run the other way.

CC1OC(OC2CCC3(C)C(CCC4C3CC(O)C3(C)C(C5=CC(=O)OC5)CCC43O)C2)CC(O)C1OC1CC(O)C(OC2CC(O)C(OC3OC(CO)C(O)C(O)C3O)C(C)O2)C(C)O1 (stereo not given)	Pf growth 96h inconclusive (no result: HCMV inh, HCV inh)
O=C(NCc1nnc2c3ccccc3c(-c3ccccc3)nn12)c1ccccc1Cl	none
C=CCSc1nnc(-c2cc3c(s2)-c2ccccc2CC3)o1	Pf growth 48h inconclusive, CHX counter 14, Shiga toxin inh 52
O=C1COc2ccc(S(=O)(=O)Nc3ccc(F)cc3)cc2N1	Pf growth 96h inconclusive
Cc1ccccc1C(OCCN(C(C)C)C(C)C)c1ccccc1 (stereo not given)	Pf growth 48h inconclusive, HCMV inh inconclusive, Pf growth 96h inconclusive
COc1ccc(C2=Nn3c(nnc3-c3cccc(OC)c3)SC2)cc1	none (no result: Pf growth 48h, HCMV inh, Pf growth 96h, HCV inh)
CN(CCc1ccccc1)C(=O)c1cccc(NC(=O)Cc2cccc(NC(=O)C3CCN(C(=O)C4CCC4)CC3)c2)c1	HCV inh inconclusive (no result: Pf growth 48h, Pf growth 96h, CHX counter, Shiga toxin inh)
O=C(Cc1ccccc1)c1ccc(Cl)cc1	CHX counter 32, Shiga toxin inh 60
Cc1cccc(N2CCN(C(=O)c3cccc(N4CCCC4=O)c3)C(C)C2)c1 (stereo not given)	Pf growth 48h inconclusive, HCMV inh inconclusive, Pf growth 96h inconclusive, HCV inh inconclusive
Cc1ccc(NS(=O)(=O)c2ccc3c(c2)OCCCO3)cc1S(=O)(=O)N1CCOCC1	Pf growth 48h inconclusive, Pf growth 96h inconclusive (no result: CHX counter, Shiga toxin inh)
CC(C)N(Cc1ccccc1)C(=O)CC(=O)N(Cc1ccccc1)C(C)C	none
Cc1cc(C)cc(OCC(O)CN2CCN(C(=O)c3ccco3)CC2)c1 (stereo not given)	none
Cc1ccccc1NC(=O)c1cccc2nc3ccccc3nc12	Pf growth 48h inconclusive, HCMV inh -73, Pf growth 96h inconclusive, HCV inh inconclusive
CCOC(=O)c1ccccc1NC(=O)CSc1ccc(-c2sc(-c3ccccc3)nc2C)nn1	none (no result: Pf growth 48h, Pf growth 96h, CHX counter, HCV inh, Shiga toxin inh)
O=C(CSc1nc2c(cnn2-c2ccc(F)cc2)c(=O)[nH]1)N1N=C(c2cccs2)CC1c1ccc(F)cc1 (stereo not given)	Pf growth 48h inconclusive, Pf growth 96h 9.28µM
CN(CCn1ccnc1)Cc1cn(Cc2ccccc2)nc1-c1ccc2c(c1)OCO2	Pf growth 48h inconclusive, Pf growth 96h inconclusive
O=C(NC1CCCCC1)C(c1ccccc1)N(Cc1ccc2c(c1)OCO2)C(=O)c1cnsn1 (stereo not given)	Pf growth 48h 9.3µM
Cc1cc(Br)ccc1NC(=S)Nc1cccc([N+](=O)[O-])c1	HCMV inh -64, HCV inh inconclusive
COc1ccc(/C=C(/CC(=O)NCc2ccc(Cl)cc2)c2nc3ccccc3s2)cc1	HCMV inh inconclusive, Pf growth 96h inconclusive, CHX counter 19
COc1ccc(CNS(=O)(=O)c2ccc3c(c2)NC(=O)C(C)S3)cc1 (stereo not given)	Pf growth 96h inconclusive
Clc1cccc(Nc2nccc3[nH]c(-c4ccncc4)nc23)c1	none (no result: Pf growth 48h, Pf growth 96h, CHX counter, HCV inh, Shiga toxin inh)
N#Cc1ccc(OCC(O)CN2CCN(C(c3ccccc3)c3ccccc3)CC2)cc1 (stereo not given)	Pf growth 48h inconclusive, Pf growth 96h 11.7µM, HCV inh inconclusive
O=C(Cn1cc(SCc2ccc(F)cc2)c2ccccc21)N1CCOCC1	CHX counter 36, Shiga toxin inh 16
COc1ccc(CCN2C(=O)N(c3ccc(F)cc3)C(=O)C2CC(=O)Nc2ccccc2)cc1 (stereo not given)	none (no result: Pf growth 48h, Pf growth 96h, CHX counter, HCV inh, Shiga toxin inh)
CCOc1ccccc1N1CCN(C(=O)c2ccc(S(=O)(=O)Nc3ccccc3)cc2)CC1	Pf growth 48h inconclusive, HCMV inh inconclusive, Pf growth 96h 9.3µM, HCV inh 10µM (no result: CHX counter, Shiga toxin inh)
CCc1nnc(SCC(=O)Nc2ccc(OC)c(OC)c2)c2cc3occc3n12	none (no result: Pf growth 48h, Pf growth 96h, CHX counter, HCV inh, Shiga toxin inh)
CCn1c(C)cc(O)c(C(=O)Nc2cccc(Cl)c2)c1=O	Pf growth 48h inconclusive
CCn1c(SCc2ccc(F)cc2)nnc1-c1nn(-c2ccccc2)ccc1=O	Pf growth 48h inconclusive, Pf growth 96h 5.2µM
Cc1ccc(C)c(CN2C(=O)c3ccccc3S(=O)c3ccc(C(=O)NCCCN4CCCC4)cc32)c1 (stereo not given)	Pf growth 48h inconclusive, HCMV inh inconclusive, Pf growth 96h inconclusive, HCV inh 7.1µM
C=CCN(c1nc(C)c(Br)c(OC)n1)S(=O)(=O)c1ccc(C)cc1	Pf growth 96h inconclusive
Cc1ccc(Cn2c(CNC(=O)Cc3cccc([N+](=O)[O-])c3)nc3cccnc32)cc1	none (no result: Pf growth 48h, Pf growth 96h, CHX counter, HCV inh, Shiga toxin inh)
CCN(CC)CCN1c2ccccc2Sc2ccc3ccccc3c21	Pf growth 48h 8.3µM, HCMV inh inconclusive, Pf growth 96h inconclusive, HCV inh inconclusive
COc1ccc(CN2C[C@H](COCc3ccccc3)Oc3cccc(F)c3S2(=O)=O)cc1	none (no result: Pf growth 48h, Pf growth 96h, CHX counter, HCV inh, Shiga toxin inh)
N#Cc1c(N)oc(-c2cccs2)c1-c1cccs1	Pf growth 48h 9.3µM, Pf growth 96h 13µM
COc1ccc(-n2nc(C(=O)N3CCN(c4cccc(C)c4C)CC3)c3c4ccccc4n(C)c3c2=O)cc1	none (no result: Pf growth 48h, Pf growth 96h, CHX counter, HCV inh, Shiga toxin inh)
O=C(/C=C/c1ccccc1)OCc1cncs1	CHX counter 33, Shiga toxin inh 88
Cc1ccc2c(=O)c(C(=O)c3ccc(F)cc3)cn(CC(=O)NCCc3ccccc3)c2n1	none (no result: Pf growth 48h, Pf growth 96h, CHX counter, HCV inh, Shiga toxin inh)
Cc1ccc(CC(=O)c2ccc(Cl)cc2)cc1	CHX counter 47, Shiga toxin inh 68
Cc1c(Cl)cccc1NC(=O)COCc1cc(-c2ccc3c(c2)OCO3)on1	none (no result: Pf growth 48h, Pf growth 96h, CHX counter, HCV inh, Shiga toxin inh)
COCCNc1nc(-c2cc(-c3ccc(Cl)cc3)on2)cc(C(C)C)n1	HCMV inh inconclusive, HCV inh inconclusive
O=C(CNC(=O)c1ccccc1F)OCc1csc(-c2ccccc2)n1	CHX counter 18
Cc1noc(C)c1-c1ccc2ncnc(NCc3ccc(Br)cc3)c2c1	none (no result: Pf growth 48h, HCMV inh, Pf growth 96h, HCV inh)
Cc1sc(N/N=C/c2cc([N+](=O)[O-])ccc2O)nc1-c1ccccc1	Pf growth 48h inconclusive, Pf growth 96h inconclusive
O=C(OCc1ccc(Br)cc1)c1cccnc1Cl	CHX counter 26.6
O=C(O)CCc1ccc(S(=O)(=O)Nc2ccc(OCc3ccccc3)cc2)cc1	CHX counter 14, HCV inh inconclusive, Shiga toxin inh 45
CCCCN(C)CCNC(=O)c1cc(-c2ccc(Cl)s2)nc2ccccc12	HCMV inh -101.0 (no result: Pf growth 48h, Pf growth 96h, CHX counter, HCV inh, Shiga toxin inh)
CC(C)c1ccc(NC(=O)c2cn(C3CCCCC3)c(=O)c3c2c2ccccc2n3C)cc1	none (no result: Pf growth 48h, Pf growth 96h, CHX counter, HCV inh, Shiga toxin inh)
COc1cccc(Oc2nc(C)nc3c2oc2ccccc23)c1	none (no result: Pf growth 48h, Pf growth 96h, CHX counter, HCV inh, Shiga toxin inh)
Nc1ncnc(N2CCc3ccccc32)c1[N+](=O)[O-]	Pf growth 48h inconclusive, HCMV inh -83.4, Pf growth 96h inconclusive
Cc1ccc(C(C(=O)NC2CCCC2)N(Cc2ccc3c(c2)OCO3)C(=O)Cc2cccs2)cc1 (stereo not given)	Pf growth 48h 13µM, HCV inh inconclusive
COc1cc(/C=C/C(=O)c2ccc3c(c2)OCO3)cc(Cl)c1O	HCMV inh -62, Pf growth 96h inconclusive
COc1ccc(/C=N\NC(=O)c2ccccc2F)cc1COc1ccc(F)cc1F	Pf growth 48h inconclusive, HCMV inh -80, Pf growth 96h inconclusive, CHX counter 24, HCV inh inconclusive, Shiga toxin inh 32
COc1ccc(NC(=O)c2cccc(Cn3cc(Br)c([N+](=O)[O-])n3)c2)c(C)c1	Pf growth 48h inconclusive, HCV inh 10µM
O=C(CC(=O)N/N=C\c1ccccc1[N+](=O)[O-])NCCc1ccccc1	none
Cc1ccccc1N=C1C(=O)Nc2ccccc21	none (no result: Pf growth 48h, Pf growth 96h, CHX counter, Shiga toxin inh)
O=C(NCc1ccncc1)C1CCC(=O)N(CCc2ccc(Cl)cc2)C1 (stereo not given)	Pf growth 48h inconclusive, Pf growth 96h 9.3µM
